Laboratory results reported in PubChem BioAssay AID743172 (National Center for Advancing Translational Sciences (NCATS), 2013).
Inconclusive results are not listed. Calls of active or inactive are those of the source. Calls follow the shape of the dose curve; as a rule, active = well fitted activation curve with a large enough effect; inconclusive = small, poorly fitted or top-dose-only effect; inactive = no such curve, though single readings can be large or run the other way.

Assay: Extended Characterization of HPGD Inhibitors: PGE2 Assay in LNCaP Cells
Details: PGE2 HTRF level, 16 h; series mostly up to 100 µM; PGE2 level, % of control (higher = increase): at the top concentration
From the text: The central role of HPGD is to inactivate prostaglandins such as prostaglandin E2 (PGE2) or prostaglandin D2 (PGD2). These prostaglandins are involved in a number of processes, including inflammation, differentiation, and cellular signaling, which makes HPGD an important target for pharmacological intervention. A number of prostaglandins of particular biological interest have been identified as substrates of HPGD. […] Over-production of PGE2 has been reported to promote tumor-associated neovascularization, cell proliferation, and tumor growth. […] In this orthogonal assay, we set out to measure if compounds were able to increase PGE2 production NIH Chemical Genomics Center [NCGC] NIH Molecular Libraries Probe Centers Network [MLPCN] MLPCN Grant: MH084681 Assay Submitter (PI): Structural Genomics Consortium
A549 cells, LNCaP cells or media were dispensed in 384-well plates (ProxiPlate-384 Plus, PerkinElmer, Shelton, CT) at 5,000 cells/9.9 uL/well using a CappAero384 multichannel pipette (Odense, Denmark). Separately on the plate, 10 uL of PGE2 calibration standards at a starting assay concentration of 5,000 pg/mL (1:2 dilution, 12-points, n = 1, prepared in media, Cisbio, Bedford, MA) were dispensed. Compounds (100 nL, final concentration range from 41.9 nM to 100 uM) were transferred using an ATS Acoustic Liquid Dispenser (EDC Biosystems, Fremont, CA). After being mixed using an automated liquid handler (CyBio, Jena, Germany), samples were incubated (37 deg C, 5% CO2, under a humidified atmosphere) for 16 hours. PGE2 labeled conjugates were added to each well, first 5 uL of PGE2-d2, followed by 5 uL of anti-PGE2-cryptate, centrifuged (1,500 rpm, 15 sec) and incubated (RT, protected from light) for 5 hours. Time-resolved fluorescence intensity (320 nm excitation, 615 and 665 nm emission) was measured using an Envision plate reader (PerkinElmer). Data was expressed as the ratio of 665 nm/615 nm emissions. Concentration (pg/mL) of samples were calculated from a 4-parameter logistic calibration curves of the PGE2 standards.

Potency, active:
Cc1cc(-c2nnc3n2CCCCC3)c(C)n1-c1ccc(Br)cc1 2.8 µM, COc1ccccc1-n1cnc2cc(C(=O)N3CCCCC3)ccc21 1.76 µM, Cc1cccc(-n2cnc3cc(C(=O)NC4CCCCC4)ccc32)c1 22.2 µM, CCOC(=O)c1ccc(-n2c(C)cc(-c3nnc4n3CCCCC4)c2C)cc1 14 µM, Clc1ccc(CSc2nc3ncc(Br)cc3[nH]2)cc1Cl 22.2 µM, O=C(c1ccc2c(c1)ncn2-c1cccc(C(F)(F)F)c1)N1CCCCC1 2.8 µM, FC(F)(F)c1ccc(CSc2nc3ncc(Br)cc3[nH]2)cc1 44.3 µM, Fc1ccc(CSc2nc3ncc(Br)cc3[nH]2)cc1 35.2 µM, Clc1cccc(CSc2nc3ncc(Br)cc3[nH]2)c1 44.3 µM, O=C(c1ccc2c(c1)ncn2-c1ccc(Cl)cc1)N1CCCCC1 0.884 µM, CC(C)(C)c1ccc(CSc2nc3ncc(Br)cc3[nH]2)cc1 35.2 µM

PGE2 level, % of control (higher = increase), inactive:
Cc1cccc(-n2cnc3cc(C(=O)N4CCC(Cc5ccccc5)CC4)ccc32)c1 144%, CCOC(=O)c1ccc(-n2cnc3cc(C(=O)N4CCCCC4)ccc32)cc1 450%, O=[N+]([O-])c1cccc(CSc2nc3ncc(Br)cc3[nH]2)c1 469%, c1ccc(-n2cc(-c3nnc4n3CCCCC4)cn2)cc1 147%, Cc1cccc(-n2cnc3cc(C(=O)N4CCC(c5ccccc5)CC4)ccc32)c1 147%
